FAS TE block: blocks the thioesterase domain of human fatty acid synthase; P49327; recombinant FAS-TE, OMFH fluorogenic substrate, fluorescence endpoint; inhibition, % at 15 µM; 360,000 compounds, 0.67% hits; AID 602261;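 active means compounds whose normalised, plate-corrected inhibition of enzyme fluorescence in the single-dose primary screen is 50% or more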;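 further: 0% = DMSO with enzyme and 100% = substrate without enzyme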
rCAG RNA binder: molecules binding r(CAG) RNA repeats; r(CAG) RNA repeat, TO-PRO-1 dye displacement fluorescence; inhibition, % at 3 µM; 370,000 compounds, 1.3% hits; AID 651821;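 active means inhibition above the plate cutoff, the mean of all test compounds on that plate plus 3 SD, cut at about 35% in these data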;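 further: 0% = DMSO alone and 100% = 100 µM mitoxantrone as full dye displacement; higher means more dye released from RNA so lower well fluorescence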
Myeloid diff MLP: promotes myeloid progenitor differentiation; ER-HoxA9 myeloid progenitors, lysozyme-GFP differentiation, flow cytometry; calls only at 10 µM; 360,000 compounds, 1% hits; AID 624256;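 active means normalized GFP-positive differentiation at or above the plate's own cutoff, the solvent-only control mean plus 3 SD; inconclusive means no clear call, values can overlap the other calls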;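 further: cells exposed to compound for four days before flow analysis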
MPTP block: blocks calcium-induced mitochondrial swelling. isolated mouse mitochondria, Ca2+ swelling absorbance, 30 min. inhibition, % at 10 µM. 360,000 compounds, 1.4% hits. AID 602449;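 active means inhibition of 50% or more, scaled per plate between neutral and stimulator controls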;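 further: 0% = DMSO wells given calcium and 100% = 1 mM EGTA wells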
GRIN3A LBD mod: modulates the human NR3A ligand-binding domain; NR3A LBD differential scanning fluorimetry, Tm shift; 0% = protein alone, 100% = glycine-bound protein; Tm shift relative to glycine control, % at 25 µM; 340,000 compounds, 2.5% hits; AID 1259313;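 active means melting temperature shift of at least 10% of the positive control shift, at one fixed dose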
FAS-TE inh conf: confirmation of human fatty acid synthase thioesterase inhibitors; shares compounds with FAS TE block; recombinant FAS-TE, OMFH fluorogenic substrate, fluorescence; inhibition, % at 15 µM; 2,300 compounds, 45% hits; AID 624325;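 active means compounds inhibiting the enzyme by at least 50% at 15 µM in any one of the replicates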;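 further: 0% = enzyme with DMSO only and 100% = wells lacking enzyme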
Starred values were filed as active, the others as inactive; i = inactive; ? = inconclusive; · = not tested or not shown; + = active, no number. Shown are actives, neighbours in structure and some others; about 5.7% of the full set was active somewhere.

SMILES	FAS TE block	rCAG RNA binder	Myeloid diff MLP	MPTP block	GRIN3A LBD mod	others
CCn1cc(C(=O)NCc2ccc3c(c2)OCO3)c(=O)c2cc(S(=O)(=O)N(C)C)ccc21	57.4*	9.0	i	-17.7	-0.9	FAS-TE inh conf=42.1*
Cc1cc(C)c2c(c1)-c1c(ssc1=S)C(C)(C)N2C(=O)CN1C(=O)c2ccccc2C1=O	62.6*	0.9	i	1.8	6.6	FAS-TE inh conf=31.4
C=CCOC(=O)C1=C[C@H](c2coc3ccccc3c2=O)C[C@H](OCCCCO)O1	-4.1	2.5	i	0.4	3.1
Cc1ccccc1N(CC(=O)NCc1ccc2c(c1)OCO2)C(=O)C1CSC(=O)C1 (stereo not drawn)	68.8*	2.7	i	-0.4	-0.5	FAS-TE inh conf=66.5*
C[C@@H]1C=CCCO[C@]12C(=O)N(Cc1ccc(Br)cc1)c1ccccc12	·	1.0	·	·	·
Nc1ccccc1-c1nc2ccccc2[nH]c1=O	0.4	0.3	i	-1.0	-1.9
C=CCn1c(=NC(=O)C2COc3ccccc3O2)sc2cc(S(N)(=O)=O)ccc21 (stereo not drawn)	3.1	14.0	i	-4.1	-3.9
Cc1cc(C(N)=O)c2ccccc2n1	-9.6	-0.3	i	-0.5	-0.1
COc1ccc(S(=O)(=O)Nc2ccc3c(c2)C(=O)N([C@H](C)CO)C[C@H](C)[C@@H](CN(C)C(=O)Nc2ccc(C(F)(F)F)cc2)OCCCC[C@H](C)O3)cc1	62.8*	13.5	i	1.0	·	FAS-TE inh conf=23.5
Cc1ccccc1OCc1nc2ccccc2c(=O)n1/N=C/c1c[nH]c2ccccc12	19.2	5.1	i	1.6	-0.1
CCN(CC)CCN(C(=O)CCS(=O)(=O)c1ccccc1)c1nc2c(C)cc(C)cc2s1	0.9	-3.7	·	1.2	1.9
Cn1cc([N+](=O)[O-])c(C(=O)Nc2ccc(C3CCCCC3)cc2)n1	51.8*	8.3	i	-0.7	-0.8	FAS-TE inh conf=48.8
CCOC(=O)c1c(NC(=O)CSc2nnc(-c3ccccc3)n2CC)sc(C(C)=O)c1C	50.9*	-0.2	i	5.8	-13.1	FAS-TE inh conf=17.2
COC(=O)[C@]12C[C@H](CC(=O)NCC3CCCCC3)C(=O)N(Cc3ccc4c(c3)OCO4)C1=C[C@H](C(C)C)O[C@@H]2C1CC1	·	4.0	·	·	·
CC1(C(=O)NS(=O)(=O)c2ccc(Br)cc2)CCN1C(=O)C1(c2ccccc2)CC1 (stereo not drawn)	-10.3	23.2	i	-0.1	·
Cc1ccc(S(=O)(=O)Nc2cccc(-c3ccc(N4CCCCCC4)nn3)c2)c(C)c1	58.9*	11.2	i	-0.6	4.9	FAS-TE inh conf=60.1*
COc1ccc([N+](=O)[O-])cc1NC(=O)CCCOc1ccccc1	67.8*	2.9	i	2.0	-1.1	FAS-TE inh conf=70.6*
COc1ccc([C@@H]2CC(=O)[C@@H]3CN(S(=O)(=O)c4ccc(C)cc4)[C@H](c4ccccc4)C[C@@H]3N2S(=O)(=O)c2ccccc2)cc1	76.6*	11.9	i	0.5	·	FAS-TE inh conf=9.6
CCn1c(O)c(/C=C2\C=Nc3ccccc32)sc1=O	-1.1	8.3	i	22.1	-12.8
O=C(O)c1cccc(S(=O)(=O)Nc2ccccc2Cl)c1	-4.8	1.7	i	-1.0	-0.4
CC(C)CNS(=O)(=O)c1ccc(CCC(=O)NCc2ccncc2)cc1	-6.3	-2.1	i	-1.5	-0.6
CC(=O)Nc1cc(-c2ccc(Cl)cc2)[nH]n1	-2.8	1.1	i	-0.1	0.9
O=[N+]([O-])c1ccc(CN2CC(N3CCC(Cc4ccccc4)CC3)CS2(=O)=O)cc1 (stereo not drawn)	51.4*	4.2	i	-0.2	·	FAS-TE inh conf=57.2*
O=C(Nc1cccc(S(=O)(=O)N2CCCCC2)c1)C1CCCC1	1.6	1.1	i	0.6	21.6*
COc1ccc(/C=C(\NC(=O)c2ccc([N+](=O)[O-])cc2)C(=O)NCCCN2CCOCC2)cc1	75.8*	2.6	i	-2.3	-2.3	FAS-TE inh conf=79.3*
SMILES	FAS TE block	rCAG RNA binder	Myeloid diff MLP	MPTP block	GRIN3A LBD mod	others
O=C(COc1cccc(Cl)c1)Nc1nc(-c2ccc(S(=O)(=O)N3CCOCC3)cc2)cs1	66.3*	15.2	i	-0.7	-6.1	FAS-TE inh conf=22.9*
COc1ccc2c3c([nH]c2c1)[C@]1(NCC3)C(=O)N(C)c2ccc(Cl)cc21	·	0.4	·	·	·
Cc1ccc(S(=O)(=O)/C(C#N)=C/c2c(N3CCOCC3)nc3c(C)cccn3c2=O)cc1	55.5*	2.7	i	5.7	1.2	FAS-TE inh conf=6.5
COc1ccc(C(=O)N2CCN(CCc3ccccc3)CC2)cc1[N+](=O)[O-]	87.1*	-3.5	i	1.4	3.1	FAS-TE inh conf=90.2*
COc1cc(/C=C/C(=O)O)ccc1OS(=O)(=O)c1ccc(C)cc1	-1.0	6.5	i	-0.9	-1.6
CCOc1ccc(OCCCCOc2ccccc2C(C)=O)cc1	24.3	-6.2	i	0.6	-2.4
CCN(CC(=O)NCc1ccc(F)cc1)C(=O)c1oc2ccccc2c1C	-1.7	-3.6	i	1.1	-0.6
COc1ccc(S(=O)(=O)N(C(=O)C(C)C)c2ccc3oc(=O)sc3c2)cc1	34.0	29.3	i	-1.9	-3.0
COc1ccc(NS(=O)(=O)c2cc(C(=O)N3CCN(C(C)=O)CC3)ccc2Cl)cc1	-5.9	3.5	·	-4.5	-1.4
COCCN1Cc2cc(C(=O)OC)c3c(c2C1=O)c1cc(F)ccc1n3C(=O)c1ccccc1	·	7.2	·	·	·
CSCCC(C(=O)NCc1ccccc1)n1c(-c2ccc3c(c2)CCO3)nc2ccccc21 (stereo not drawn)	·	2.4	i	0.2	·
O=C(/C=C/c1cccs1)N1CCC2(CC1)Oc1ccc(Cl)cc1C(=O)C21CC(c2ccccc2)=NO1 (stereo not drawn)	73.3*	11.1	i	-1.1	1.3	FAS-TE inh conf=10.1
CCCCCN(C(=O)COC(=O)CSc1ccc([N+](=O)[O-])cc1)c1c(N)n(CCCC)c(=O)[nH]c1=O	57.8*	-1.0	i	-1.3	-1.7	FAS-TE inh conf=21.8
COC(=O)C1CN(Cc2cn(CCC3OCCO3)nn2)CCS(=O)(=O)N1Cc1ccc(F)cc1 (stereo not drawn)	·	0.3	·	·	·
Cc1ccc(S(=O)(=O)N2CCN(c3ccnc4cc(Cl)ccc34)CC2)cc1	63.7*	1.2	i	23.9	-1.2	FAS-TE inh conf=1.4
Cc1ccc(NC(=O)N2CCC(N(C)CCC(C)C)CC2)cc1F	·	-1.8	·	·	·
CCN(CC(=O)Nc1ccc(NC(C)=O)cc1)C(=O)CCCOc1ccc(C(C)(C)C)cc1	-1.6	-3.1	i	-0.2	-4.1
CCOC(=O)c1nc2cc3n(c(CC(C)C)c-2c1C)CC(C)=C3C	-4.5	0.5	+	5.0	2.0
CC(C)(C)n1ncc2c(=O)n(Cc3cc(F)c(Cl)cc3Cl)cnc21	52.0*	-0.5	i	11.4	-0.2	FAS-TE inh conf=34.8
Cc1[nH]c2ccccc2c1C(=O)c1c(N)[nH]c(C(=O)c2ccc(Br)cc2)c1-c1ccc(Br)cc1	·	11.9	·	·	·
COc1ccc(S(=O)(=O)N(C)C[C@@H]2OCCCC[C@H](C)Oc3ccc(NC(=O)Nc4ccc(C(F)(F)F)cc4)cc3C(=O)N([C@H](C)CO)C[C@H]2C)cc1	84.8*	22.5	i	-0.1	·	FAS-TE inh conf=15.7
O=C(Nc1ccccc1)c1ccccc1NC(=O)c1ccccc1[N+](=O)[O-]	13.6	0.6	i	-1.5	-3.7
COc1ccc2nc3n(c(=O)c2c1)-c1cc2ccccc2cc1C(=O)NC3Cc1ccccc1 (stereo not drawn)	78.3*	15.2	i	0.2	·	FAS-TE inh conf=32.9
O=C(Cn1cc([N+](=O)[O-])ccc1=O)N1CCc2ccccc2C1	67.0*	4.7	i	0.9	3.8	FAS-TE inh conf=69.1*

Assay outcomes deposited in PubChem BioAssay by several laboratories.
